# Shown are actives, neighbours in structure and some others; about 4% of the full set was active somewhere.
# PAX8 reporter: inhibitors of PAX8 transcriptional activity in RMG-I cells. RMG-I TPO-luciferase reporter, SteadyGlo, 24 h. inhibition, % at 12.6 µM. hit rate 1.2% among 360,000. AID 652154;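 active = mean replicate inhibition at least 60% with every replicate also reaching 60%; inconclusive = only one of the two criteria is met; inactive = mean below 60% and not all replicates reaching 60%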;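 also: luciferase light reporting Pax8 driven TPO promoter activity; plate controls were median of neutral control wells for no effect and mitoxantrone controls for full effect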
# TRPM1 prom inh: MITF TRPM1 promoter inhibition in SK-MEL-5 cells; hit rate 0.83% among 330,000; inhibition, % at 12.5 µM; SK-MEL-5 TRPM1 promoter luciferase, 24 h;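 active = mean inhibition across replicates of 60% or more, whatever share of single replicates reaches that level; inconclusive = some that reach 60%, reason not given; inactive = mean inhibition across replicates below 60%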
# esBAF inh: blocks esBAF chromatin remodeling in mouse ES cells; Bmi1-luciferase knock-in reporter, 24 h; 100% = twice the neutral-well signal; reporter increase, % at 12.5 µM; hit rate 2% among 350,000; AID 602393; in the data active = activation above about 40%; inconclusive = no clear call, values can overlap the other calls;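 also: 0% = median of the plate's neutral control wells and 100% = double that signal; a rise in the Bmi1 reporter signal indicates esBAF inhibition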
# MITF act: increases MITF-driven TRPM1 promoter luciferase signal; SK-MEL-5 TRPM1-promoter luciferase, 24 h; % of positive control, neutral wells = 0; activation, % at 12.5 µM; hit rate 0.75% among 300,000; AID 588334;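 active = mean activation of at least 80% with every replicate also reaching 80%; inconclusive = mean reaches 80% but some replicate falls short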;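 also: 0% = neutral control wells and 100% = parthenolide positive control wells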
# Wnt bcat act: activates Wnt/beta-catenin signaling in a reporter cell assay | activator, plate reader | activation, % at 9.35 µM | hit rate 1.2% among 300,000 | AID 743398; in the data active = activation above about 30%, passing the limit was not always enough; inconclusive = no clear call, values can overlap the other calls;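 also: 0% = neutral control wells and 100% = positive control wells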
# EWS-Fli inh: blocks EWS/Fli oncoprotein-driven transcription; A673 NR0B1-luciferase reporter, viability-normalised; inhibition, % at 12.6 µM; hit rate 0.67% among 350,000; AID 651661;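 active = mean inhibition of at least 50% after viability correction, with every replicate also passing that limit; inconclusive = mean reaches 50% but only one of two replicates passes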;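 also: firefly luciferase signal divided by Alamar Blue viability fluorescence both relative to DMSO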
# * hit, by the source's call; ? = inconclusive; nt = no result shown; ! = not confirmed by another sample.
SMILES,PAX8 reporter,TRPM1 prom inh,esBAF inh,MITF act,Wnt bcat act,EWS-Fli inh
COc1ccc2c3c(n(C)c2c1)[C@@H](CO)N(C(C)=O)CC31CN(C(=O)Nc2ccc(F)cc2)C1,-11,nt,nt,nt,nt,-7
O=C(CCN1CCCCC1)NCC[C@@H]1CC[C@@H](NC(=O)C2CCCC2)[C@@H](CO)O1,-17,nt,-11,nt,nt,-18
Cc1[nH]c2ccccc2c1C(=O)C(C)OC(=O)c1ccc([N+](=O)[O-])o1 (stereo unspecified),62*,46,-4,-46,-2,9
C[C@@H]1CN([C@@H](C)CO)C(=O)c2cc(NC(=O)Nc3ccc(C(F)(F)F)cc3)ccc2O[C@@H](C)CCCCO[C@H]1CN(C)Cc1ccccc1,66*,nt,-7,nt,nt,22
C[C@H]1CCCCO[C@@H](CN(C)Cc2ccc(C(F)(F)F)cc2)[C@@H](C)CN([C@@H](C)CO)C(=O)c2cc(NS(=O)(=O)c3ccccc3)ccc2O1,87*,nt,5,nt,nt,-19
C[C@@H]1CN([C@@H](C)CO)C(=O)Cc2cc(NS(=O)(=O)c3ccccc3)ccc2O[C@H]1CN(C)Cc1ccc(Cl)c(Cl)c1,114*,nt,-3,nt,nt,2
CC1CC(C)CN(C(=O)CCNS(=O)(=O)c2cccs2)C1 (stereo unspecified),33,-12,nt,10,0,-8
O=C(C[C@H]1C=C[C@@H](NC(=O)CN2CCOCC2)[C@@H](CO)O1)NC1CCC1,5,nt,0,nt,nt,0
NC(=O)c1ccccc1N/C=C/C(=O)c1ccco1,nt,-44,34,46,-3,nt
CC(C)C(=O)NC(c1cccc([N+](=O)[O-])c1)c1ccc2cccnc2c1O (stereo unspecified),78*,62*,-55,nt,-2,33
COc1ccc(Cc2nc3ccc(C(=O)N4CCOCC4)cc3o2)cc1,-184,-91,78*,95*,20,nt
C[C@@H]1CCCCO[C@@H](CN(C)Cc2ccncc2)[C@H](C)CN([C@@H](C)CO)C(=O)c2cc(NC(=O)Nc3ccc(F)cc3)ccc2O1,-3,nt,10,nt,nt,-1
C(=N\Nc1nc2ccccc2[nH]1)/c1ccc2c(c1)OCO2,-195,-114,nt,116*,-2,-117
Cc1ccc2nc(-c3ccco3)c(Cc3ccccc3)n2c1,66*,nt,20,nt,7,-69
C[C@H]1CCCCO[C@@H](CN(C)C(=O)Nc2ccccc2)[C@@H](C)CN([C@@H](C)CO)C(=O)c2cc(NC(=O)Nc3ccc4c(c3)OCO4)ccc2O1,33,nt,44*,nt,nt,9
Cc1cccc(Nc2nc(NCc3ccco3)c3ccccc3n2)c1,nt,7,nt,-5,5,9
Cc1ccc(S(=O)(=O)N(C)C[C@H]2Oc3c(NC(=O)Nc4ccc(F)cc4)cccc3C(=O)N([C@@H](C)CO)C[C@H]2C)cc1,78*,nt,10,nt,nt,30
CCC1CCC(NC(=O)Nc2cccc(OC)c2)CC1 (stereo unspecified),-190,-73,83*,?,57*,nt
O=C(Nc1cc(Br)ccc1O)c1cc(-c2cccs2)on1,-39,-41,37,45,12,-36
O=C1S/C(=C\c2cccs2)C(=O)N1c1ccc(O)cc1,-64,-85,50*,98*,44*,-92
COc1ccc(NC(=O)CC2C(=O)N(C)C(=S)N2Cc2ccc3c(c2)OCO3)cc1 (stereo unspecified),-5,0,-1,3,35*,nt
Cc1cccnc1NC(=O)C1CCN(S(=O)(=O)c2c(C)noc2/C=C/c2ccco2)CC1,17,-3,-14,7,-5,nt
CCCNC(=O)N1C[C@@H](O)COC[C@@H]2O[C@H](CC(=O)N3CCC(Cc4ccccc4)CC3)CC[C@H]21,0,nt,0,nt,nt,-3
CN1C(=O)c2cc(NC(=O)Nc3ccccc3F)ccc2OC[C@@H]2O[C@@H](CC(=O)NCCc3ccncc3)CC[C@@H]21,3,nt,1,nt,nt,-2
Cn1c(/C=C/c2ccc(Cl)cc2)nc2ccccc2c1=O,-51,-69,69*,nt,1,-123
SMILES,PAX8 reporter,TRPM1 prom inh,esBAF inh,MITF act,Wnt bcat act,EWS-Fli inh
C[C@@H]1CN([C@H](C)CO)C(=O)c2cc(C#CCN(C)C)cnc2O[C@@H]1CN(C)C(=O)CCN1CCCCC1,-19,nt,-1,nt,nt,-42
CCCOc1ccc(-c2nnc(N)s2)cc1,-158,-66,?,60,36*,nt
C[C@H]1CN([C@@H](C)CO)C(=O)Cc2cc(NS(=O)(=O)c3ccc(Cl)cc3)ccc2O[C@H]1CN(C)C(=O)Nc1cccc2ccccc12,nt,nt,3,nt,nt,-1
COc1ccccc1C1=NOC(CN2C(=O)c3ccccc3S2(=O)=O)C1 (stereo unspecified),-193,-103,nt,104*,37*,-67
CCCNC(=O)N1CC2(CN(CC3CCOCC3)C2)c2c(n(C)c3cc(OC)ccc23)[C@H]1CO,nt,nt,nt,nt,nt,-21
COc1cc(-c2c(-c3cc(OC)c(OC)c(OC)c3)noc2C)ccc1F,88*,nt,nt,nt,-19,66*
COc1ccc(N=Cc2nc(-c3ccco3)oc2O)cc1,nt,-96,63*,99*,nt,nt
Cc1ccc(C(=O)Nc2ccccc2C(=O)NC(C(=O)O)C(C)C)cc1 (stereo unspecified),nt,-23,31*!,25,5,nt
C[C@H](CO)N1C[C@H](C)[C@H](CN(C)C(=O)c2ccc3c(c2)OCO3)Oc2cc(-c3ccncc3)ccc2S1(=O)=O,nt,nt,1,nt,nt,2
COc1ccc(Cc2nc3ccc(C(=O)N4C[C@@H](C)O[C@@H](C)C4)cc3o2)cc1OC,-146,-68,69*,75,9,nt
CCCN1C[C@H](C)[C@H](OC)CN(C)C(=O)c2cc(NS(=O)(=O)c3cn(C)cn3)ccc2OC[C@H]1C,-14,nt,-4,nt,nt,3
O=C(Nc1ccc(N2CCCCC2)cc1)c1cccnc1,nt,-38,62*,36,nt,nt
COc1cc(NC(=O)CN(C)S(=O)(=O)c2cccs2)cc(OC)c1,-4,-6,6,5,-3,-9
C[C@@H]1CCCCO[C@@H](CN(C)C(=O)Nc2ccccc2)[C@H](C)CN([C@@H](C)CO)C(=O)c2cc(NC(=O)CCC(F)(F)F)ccc2O1,-31,nt,5,nt,nt,-9
O=C(NC1CCCCCCC1)c1ccc(F)cc1,-107,-64,-4,59,29,-88
CCS(=O)(=O)Nc1ccc2c(c1)C(=O)N(C)[C@H]1CC[C@H](CC(=O)Nc3ccccc3C)O[C@@H]1CO2,nt,nt,nt,nt,nt,-5
O=C(c1cccnc1)N1CC(=O)N2[C@H](CO)[C@H](c3ccc(C#CCC4CCCC4)cc3)[C@@H]2C1,13,nt,nt,nt,nt,-3
